Compounds with a hit are over-represented: about 0.71% of the library has one in this group of screens.
hiPSC survival = enhancers of single-cell hiPSC survival, primary screen, ATPlite luminescence; actives 0.044% (n = 360,000); 100% = ROCK inhibitor wells, 0% = DMSO; survival enhancement, % at 20 µM; AID 602274, 2012; in the data active = survival enhancement above about 18%;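 note: cells exposed to compounds for 16 hours before the ATP read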
MIN6 prolif = inducers of MIN6 beta-cell proliferation, primary screen, ATP luminescence, uHTS; AID 2380, 2010; MIN6 cells proliferation, ATPlite luminescence, 48 h; cells starved in 0.2% serum; 100% = growth in 10% serum; actives 0.29% (n = 330,000); proliferation, % at 10 µM;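 active = compounds whose signal lies at least 3.5 SD above the mean of all wells on their plate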;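 note: 0% = DMSO-treated cells in low-serum medium and 100% = 10% serum control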
TAG inh = inhibitors of triacylglycerol accumulation, primary screen, cell-based, uHTS, fluorescence, H9c2; H9c2 cells, Nile Red lipid (TAG) fluorescence; cells loaded with 200 µM oleic acid; inhibition, % at 12.5 µM; actives 0.66% (n = 230,000); AID 651582, 2012;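 active = pattern-corrected inhibition of lipid staining of at least 50% with the nuclear-stain viability signal not falling by more than 50%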;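 note: 0% = DMSO wells and 100% = triacsin C control wells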
TAG conf = triacylglycerol accumulation inhibitors, retest, confirmation, cell-based, single concentration, Nile Red fluorescence, H9c2; shares compounds with TAG inh; H9c2 lipid accumulation; cells loaded with 200 µM oleic acid; inhibition, % at 12.5 µM; actives 71% (n = 990);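 active = mean inhibition across replicates of 40% or more; inactive = mean inhibition below 40%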;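 note: plate controls were DMSO only wells for no effect and Triacsin C treated wells for full effect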
Active calls of the source: *; / = not tested or not shown.

SMILES	hiPSC survival	MIN6 prolif	TAG inh	TAG conf
CC(C)CNc1nc(N)c([N+](=O)[O-])c(NC2CCCCC2)n1	1	0	/	/
Cc1ccc(NC(=O)c2nc[nH]c2C(=O)NCCCCNC(=O)c2[nH]cnc2C(=O)Nc2ccc(C)cc2)cc1	0	-6	66*	86*
O=C(/C=C/c1ccccc1)Oc1cccc2cccnc12	-1	2	50*	-5
CCCC1=Nc2cc(C(=O)NCCCOC(C)C)ccc2Sc2ccccc21	-1	-5	40	/
CCn1c2ccccc2c2cc([N+](=O)[O-])ccc21	-1	5	-3	/
CCN(C(=O)c1cc2c(=O)n3cccc(C)c3nc2n1CCCOC)C1CCCCC1	0	-3	/	/
COc1ccc(CNC(=O)C[C@H]2C[C@H](C(=O)N3CCCCC3)[C@@]3(CCc4ccccc4)c4[nH]c5ccc(Cl)cc5c4CCN3C2=O)cc1OC	0	/	53*	84*
CC(C)Sc1nnc(NC(=O)c2ccco2)s1	1	0	55*	18
Cc1ccc([C@H]2N[C@]3(CCCN(Cc4ccc(Br)cc4)C3=O)[C@H]3C(=O)N(C)C(=O)[C@@H]23)cc1	-3	/	-2	/
CN(C)C(=O)c1cccc(-c2cnc3c(NC=O)cc(-c4cc(F)c(F)c(F)c4)cn23)c1	0	/	23	/
O=C(Nc1cccc(Cl)c1)c1nc[nH]c1C(=O)NCCCNC(=O)c1[nH]cnc1C(=O)Nc1cccc(Cl)c1	-2	-5	70*	85*
CN(C)c1ccc(CC(=O)N2CCCCC2c2cc(C(=O)Nc3ccccc3)no2)cc1 (stereo unspecified)	-2	/	-6	/
O=C1c2ccccc2C(=O)c2c1ccc(C(=O)N1CCCCC1)c2NCCO	-3	1	83*	83*
CCOC(=O)C1=C[C@@H](C(C)(C)C)N(S(=O)(=O)c2ccc(C)cc2)[C@H]1c1ccc(Cl)c(Cl)c1	-1	/	/	/
OCCOCCN1CCN(C2=Nc3ccccc3Sc3ccccc32)CC1	-1	0	-30	/
CCN(CC)C(=O)C1=C(C)N(CCCN2CCCC2=O)C(=O)C(CC(=O)NCCCCc2ccccc2)C1 (stereo unspecified)	-1	/	18	/
COc1ccccc1C#Cc1cnc2c(c1)C(=O)N([C@H](C)CO)C[C@@H](C)[C@@H](CN(C)C(=O)c1ccc3c(c1)OCO3)O2	0	/	18	/
CC(C)CNC(=O)c1coc(=O)c(Br)c1	3	-6	60*	17
O=C(NC(=S)NCCc1ccccc1)C1CCCCC1	-3	-6	-7	/
COc1cc2c(cc1OC)C(CNC(=O)C=Cc1ccccc1)C2 (stereo unspecified)	5	/	14	/
COc1cccc(Nc2nc(C(N)C3CCCCC3)cs2)n1 (stereo unspecified)	0	/	18	/
Cn1c(=O)c2cc(NC(=O)NCCc3ccccc3)ccc2n1Cc1ccc(F)cc1	-1	/	-14	/
CCOC(=O)[C@]12CCC=C1N(Cc1ccccc1)C(=O)[C@H](CC(=O)NCc1cccs1)C2	2	/	/	/
CC(=O)Nc1ccc(Oc2cnc3ccccc3n2)cc1	-1	3	/	/
CCOC(=O)C[C@@H](C#N)NC(=O)[C@@H]1CCCN1C(=O)[C@@H](NC(=O)c1ccc(N)c(Cl)c1)C(C)(C)C	12	/	-6	/
SMILES	hiPSC survival	MIN6 prolif	TAG inh	TAG conf
CC(C)(C)Cc1c(-c2cccc(Br)c2)nc2ccc(Br)cn12	-1	/	/	/
O=C(NCCOc1nc(N2CCOCC2)nc(N2CCOCC2)n1)Nc1ccccc1	-2	-2	54*	30
Cc1cc(N2CCOCC2)n2nc(C)c(-c3ccccc3)c2n1	-1	-1	60*	46*
CC(C)Cc1nc2sc3c(NCc4ccco4)ncnc3c2c2c1COC(C)(C)C2	0	3	54*	47*
Cc1nn2c(NCc3ccccn3)c3c(nc2c1-c1ccccc1)CCC3	0	-6	61*	40*
O=C(NCc1ccncc1)[C@@H]1CCCN1C(=O)[C@H]1CCCN1C(=O)c1c(F)cccc1F	0	/	/	/
N#C/C(=C\c1ccc(OC(F)F)cc1)C(=O)N1CCCCC1	0	-3	83*	2
COc1ccc2nc3cc([N+](=O)[O-])ccc3c(NNc3ccc([N+](=O)[O-])cc3)c2c1	1	/	50*	44*
CC1CCN(S(=O)(=O)N2CCC(C(=O)NC(C)c3ccccc3)CC2)CC1 (stereo unspecified)	2	/	-3	/
COc1ccc(CN2C(=O)CCCC2(C)c2nc3ccccc3[nH]2)cc1 (stereo unspecified)	3	/	/	/
CCOC(=O)NC(O)C(=O)c1ccc(F)cc1 (stereo unspecified)	-2	4	-1	/
CC(C)(C)c1csc(NC(=O)c2cccs2)n1	-1	-1	73*	34
CN1C(=O)c2cccc3c(Br)ccc(c23)C1=O	1	6	-2	/
CCOC(=O)c1ccc(NC(=O)c2nc[nH]c2C(=O)NCCCCNC(=O)c2[nH]cnc2C(=O)Nc2ccc(C(=O)OCC)cc2)cc1	-2	-7	122*	86*
COc1ccc(NC(=O)CS(=O)CC(=O)Nc2ccc(NC(C)=O)cc2)cc1 (stereo unspecified)	0	-1	/	/
CC1(Oc2ccccc2-c2ccno2)CCN(Cc2csc3ccccc23)C1 (stereo unspecified)	4	/	-14	/
CCCCCc1cc(=O)oc2c(C(CCN(CC)CC)c3ccc(N(C)C)cc3)c(OC)cc(OC)c12 (stereo unspecified)	-6	-9	72*	61*
COc1ccc(Cn2nnnc2CN2CCCCCC2)cc1	2	0	-8	/
CC(=O)Nc1ccc(C(=O)N2CCCC(c3cc(C(=O)NCc4cccnc4)no3)C2)cc1 (stereo unspecified)	-1	/	5	/
Cc1ccc(NC(=O)Cn2nnc(-c3ccccc3NC(=O)c3cccs3)n2)cc1	-2	-3	57*	71*
CCCCCc1nc(N)c(C#N)c(-c2ccco2)c1CCCC	4	0	-46	/
Cc1noc(C)c1CSCC(=O)Nc1cc(S(=O)(=O)N2CCOCC2)ccc1OCC(F)(F)F	0	-3	1	/

Screens (PubChem)
